Inconclusive results are not listed. Values without a mark were called inactive. The call rests on the fitted dose curve; in most records, active means well fitted inhibition curve with a large enough effect; inconclusive means small, poorly fitted or top-dose-only effect; inactive means flat fitted curve, though single readings scatter.
Biological target: Aldehyde dehydrogenase, mitochondrial (Homo sapiens) (UniProt P05091)
Assay: qHTS for Inhibitors of the Aldehyde Dehydrogenase Family (ALDH2) Primary screen (AID 2061308);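 further: plate controls were vehicle for no effect and reference inhibitor for full effect; nearly all actives have a fitted effect of over 55% in size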
Conditions: ALDH2 enzyme inhibition qHTS, 1536-well; series mostly up to 56 µM; activity change, negative = inhibition: at the top concentration

SMILES	activity change, negative = inhibition
Nc1nc(CC(=O)Nc2ccc(CCNCC(O)c3ccccc3)cc2)cs1 (centres undefined)	7.11%
COCc1c(Cl)ccc2c1CC[C@H]2c1ncc[nH]1	-2.12%
O=C(Nc1ccc(F)cc1)N1CCc2ccccc2C1c1ccc(C(F)(F)F)cc1 (centres undefined)	-0.766%
NCc1c[nH]c(=S)n1[C@@H]1CCc2c(F)cc(F)cc2C1	4.68%
Nc1nc2c(c(N3CCNCC3)n1)CCC1=C2[C@@H]2CCCC[C@@H]2O1	15.9%
C[C@H](Nc1cc2c(-c3ccc4c(c3)OCO4)noc2cn1)c1ccccc1	-2.78%
COC(=O)C(Cc1ccc(OCCn2c(=O)sc3cc(C(=O)c4ccccc4)ccc32)cc1)C(=O)OC	-4.61%
Cc1nc2n(c(=O)c1CCN1CCC(c3noc4cc(F)ccc34)CC1)CCC[C@H]2O	3.97%
CCOc1ccc(-n2c([C@@H](C)N(Cc3cccnc3)C(=O)Cc3ccc(OC(F)(F)F)cc3)nc3ncccc3c2=O)cc1	-4.65%
O=C1N=C(N2CCOCC2)CN1c1ccc(Cl)cc1	-4.32%
CO[C@@H]1[C@@H](O[C@H]2O[C@@H](C)[C@H](O[C@@H]3C[C@](C)(O)[C@H](O)[C@@H](C)O3)[C@@H](N(C)C)[C@@H]2O)[C@@H](CC=O)C[C@@H](C)[C@@H](O[C@H]2CC[C@H](N(C)C)[C@H](C)O2)/C=C/C=C/C[C@@H](C)OC(=O)C[C@H]1O	12.4%
O=C(Nc1cccnn1)N1CCN(c2nccc(-c3ccc(F)c(F)c3)n2)CC1	-3.15% [at 114 µM]
Cn1c(SCC(=O)N2CCC[C@H]2C(=O)Nc2ccccc2-c2ccccc2)nc2ccccc21	14.4%
N[C@@H](CC(=O)Nc1ccc(Oc2cc(F)c(F)cc2Br)cc1)C(=O)O	-0.792%
